Records with an inconclusive call do not appear. Entries that show only a call come without a potency. The source made the active and inactive calls. Calls follow the shape of the dose curve; as a rule, active = well fitted inhibition curve with a large enough effect; inconclusive = small, poorly fitted or top-dose-only effect; inactive = flat fitted curve, though single readings scatter.

The test concerns Zika virus NS2B-NS3 protease. The test can be described thus: Primary screen GU AMC qHTS for Zika virus inhibitors (AID 1347154). Also: nearly all actives have a fitted effect of over 70% in size. The conditions noted are these: Zika NS2B-NS3 unlinked protease, AMC fluorogenic substrate; series mostly up to 54.1 µM. Summed up: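 Fluorogenic AMC-substrate cleavage by noncovalent NS2B-NS3 protease complex (25 nM, pH 8.0 Tris buffer with Tween 20) followed for 15 minutes at room temperature (~20% conversion). Percent inhibition from ex340/em450 signal change, fitted by 4-parameter Hill equation.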
Consider `CC(C)Nc1cccnc1N1CCN(C(=O)c2cc3cc(NS(C)(=O)=O)ccc3[nH]2)CC1`, for which the Potency result is “inactive”.

For `CCOc1ccccc1OCCN[C@H](C)Cc1ccc(OC)c(S(N)(=O)=O)c1`, the Potency entry was “inactive”.

In the case of `N#CCC(=O)NN`, the Potency entry is “inactive”.

In the case of `Cc1cc(NS(=O)(=O)c2ccc(N)cc2)nc(C)n1`, the Potency entry is “inactive”.

As to `Cc1cc(C)cc(OCC2CNC(=O)O2)c1` (centres undefined), the Potency result was “inactive”.

With `CCN(CC)CCNC(=O)COc1ccc(OC)cc1`, the Potency entry is “inactive”.

For `NS(=O)(=O)c1cc2c(cc1Cl)NC(CC1CCCC1)NS2(=O)=O` (centres undefined), the Potency result is “inactive”.

Regarding `O=[N+]([O-])c1cccc(S(=O)(=O)NCCNS(=O)(=O)c2cccc([N+](=O)[O-])c2)c1`, the Potency entry is “inactive”.

On to `CCCCC(CC)COC(=O)c1ccc(N(C)C)cc1` (centres undefined), for which the Potency result is “inactive”.

In the case of `CC(C)CCCC(C)N` (centres undefined), the Potency entry is “inactive”.

Take `CC(C)Cn1cnc2c1c(=O)n(C)c(=O)n2C`: the Potency result was “inactive”.

As to `N#C/C(=C1\SCC(c2ccccc2Cl)S1)n1ccnc1` (centres undefined), the Potency result was “inactive”.

Turning to `Cc1cc(-c2ccccc2)nnc1NCCN1CCOCC1`, the Potency result was “inactive”.

Regarding `O=C(NC1CCN(CCc2c[nH]c3ccccc23)CC1)c1ccccc1`, the Potency result was “inactive”.

On to `CCCCNC(=O)NS(=O)(=O)c1ccc(N)cc1`, for which the Potency entry was “inactive”.

As for `CCC1Nc2cc(Cl)c(S(N)(=O)=O)cc2S(=O)(=O)N1` (centres undefined), the Potency entry is “inactive”.

Consider `CC(=O)Nc1ccc(OC(=O)c2ccccc2OC(C)=O)cc1`, for which the Potency entry was “inactive”.

As to `CCOCCn1c(N2CCCN(C)CC2)nc2ccccc21`, the Potency entry was “inactive”.

Turning to `C=CCN1CCc2nc(N)sc2CC1`, the Potency entry is “inactive”.

Take `O=C(O)C(Cc1cc(I)c(O)c(I)c1)c1ccccc1` (centres undefined): the Potency result is “inactive”.

Regarding `CC(C)(C)CC(C)(C)c1ccc(O)c(-n2nc3ccccc3n2)c1`, the Potency entry is “inactive”.

Take `Cc1cc2c(OCC(CNC(C)(C)C)OC(=O)c3ccccc3)cccc2[nH]1` (centres undefined): the Potency result is “inactive”.

For the molecule `CC(=O)OC[C@H]1O[C@@H](n2ncc(=O)[nH]c2=O)[C@H](OC(C)=O)[C@@H]1OC(C)=O`, the Potency result was “inactive”.

Regarding `NC1CCN(c2nc3c(cc2F)c(=O)c(C(=O)O)cn3-c2ccc(F)cc2F)C1` (centres undefined), the Potency result is “inactive”.

With `CCN(CC)CCOC(=O)C1(c2ccccc2)CCCC1`, the Potency result was “inactive”.

As for `COc1ccccc1N1CCN(CCCCNC(=O)c2ccc(-c3ccc(C(C)=O)cc3)cc2)CC1`, the Potency result was “inactive”.

As to `CCN1CCN(C(=O)N[C@@H](C(=O)N[C@@H]2C(=O)N3C(C(=O)O)=C(CSc4nnnn4C)CS[C@H]23)c2ccc(O)cc2)C(=O)C1=O`, the Potency entry was “inactive”.

As to `OC[C@H]1O[C@@H](Oc2ccc(O)cc2)[C@H](O)[C@@H](O)[C@@H]1O`, the Potency entry is “inactive”.

Regarding `CO[C@]12C[C@@H](COC(=O)c3cncc(Br)c3)CN(C)[C@@H]1Cc1cn(C)c3cccc2c13`, the Potency entry was “inactive”.

For `CCCCC(CC)CN1CN(CC(CC)CCCC)CC(C)(N)C1` (centres undefined), the Potency result was “inactive”.

On to `CN1CCC(OC(c2ccccc2)c2ccccc2)CC1`, for which the Potency result is “inactive”.

Consider `C/C=C/C=N/NC(=O)c1ccncc1`, for which the Potency entry was “inactive”.

In the case of `CCOC(=O)C(C#N)=C(c1ccccc1)c1ccccc1`, the Potency result is “inactive”.

With `CCCc1ncc(C[n+]2ccccc2C)c(N)n1`, the Potency entry was “inactive”.

Regarding `COP(=O)(OC)OC(c1ccc(Cl)cc1)P(=O)(OC)OC` (centres undefined), the Potency result was “inactive”.

For `Cc1cn([C@H]2C[C@H](F)[C@@H](CO)O2)c(=O)[nH]c1=O`, the Potency entry is “inactive”.

`CC(C)(C)NC[C@H](O)COc1cccc2c1CCCC2=O`: the Potency entry was “inactive”.

On to `N/C(=N\N=C\c1ccc(Cl)cc1)N/N=C/c1ccc(Cl)cc1`, for which the Potency result was “inactive”.

For the molecule `CNCCCCOc1ccccc1Cc1ccccc1`, the Potency entry is “inactive”.

The values are drawn from PubChem BioAssay (NCATS).
